We go through 72 compounds from PubChem BioAssay (EPA / NIEHS).

Results filed as inconclusive are left out. Active and inactive are the calls of the source. The calls were made as follows: active = hit-call score of the fitted dose curve at least 0.9, where 1 is the maximum; inconclusive = response in the unintended direction; inactive = score below 0.9.

Experiment [1] in a line: ACEA_AR_agonist_AUC_viability: ACEA Biosciences xCELLigence Real-Time Cell Analysis on Androgen Receptor Agonism for Viability (AID 2283775).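 As to AC50: viability read 80 hours after compound addition.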 In outline:
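Real-time impedance tracking of 22Rv1 growth, readings every 5 min for 5 h then hourly; area-under-curve viability endpoint at 80 hours, relative to DMSO. Compounds at eight concentrations, 1:4 steps, top 100 uM, n = 2.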

Experiment [2] can be described thus: ACEA_AR_antagonist_AUC_viability: ACEA Biosciences xCELLigence Real-Time Cell Analysis on Androgen Receptor Antagonism for Viability (AID 2283776).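 Also: 22Rv1 human prostate cancer cells growing on impedance electrode plates; hits lower the growth signal relative to DMSO meaning cytotoxicity.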 In outline:
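22Rv1 prostate cells, continuous dosing up to 100 uM final (0.5% DMSO max), duplicate plates. Growth measured by impedance; AUC at 80 h, loss of signal vs DMSO.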

Experiment [3] is described as follows: ACEA_ER_AUC_viability: ACEA Biosciences xCELLigence Real-Time Cell Analysis on Estrogen Receptor Agonism for Viability (AID 2283782).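 Also: continuous compound exposure with impedance area under curve over 80 h; hit means loss of impedance signal meaning reduced cell growth or viability.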 The essentials: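 T-47D; phenol red-free RPMI1640 + 10% CS-FBS; 8 conc., 1:4 serial, max 100 uM final, ≤0.5% DMSO; n = 2; continuous exposure; impedance monitored to 80 h post-dose; AUC vs DMSO.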
Experiment [4] deals with AR (gene 367) (UniProt P10275). The experiment in a line: ACEA_AR_agonist_80hr: ACEA Biosciences xCELLigence Real-Time Cell Analysis on Androgen Receptor Agonism for Proliferation (AID 2283783).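 Also: hits increase impedance growth signal above DMSO baseline.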 In outline: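 Androgen-driven proliferation in 22Rv1 cells is tracked as electrical impedance, taken 80 h after continuous exposure to compound (eight concentrations, 1:4 steps, maximum 100 uM final). Activity is fitted in the positive direction with DMSO as baseline.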

Experiment [5] has as its target AR (gene 367) (UniProt P10275). The experiment in a line: ACEA_AR_antagonist_80hr: ACEA Biosciences xCELLigence Real-Time Cell Analysis on Androgen Receptor Antagonism for Proliferation (AID 2283787).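 Also: 22Rv1 human prostate cancer cells with growth followed by electrical impedance; hits lower the impedance growth signal relative to DMSO.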 In outline:
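Growth-kinetic antagonist readout in 22Rv1 cells, taken 80 h after continuous compound exposure. Activity fitted as signal loss relative to DMSO negative control.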

The nature of experiment [6]: STM_H9_NormalizedViability: Cytotoxicity Assessment at 120 hours in the Stemina devTOX quickPredict H9 human embryonic stem cell (hESC)-based Assay (AID 2283784). In outline: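 Pluripotent H9 hESCs were exposed, with chemical and media replaced every 24 h. Viability was read by CellTiter-Fluor fluorescence, background-corrected and normalized to the 0.1% DMSO neutral control per plate. Loss of signal was fitted.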

In general, AC50 refers to the midpoint of the concentration-response curve, whichever way the signal moves.

AR (gene 367), sequence (P10275 whole entry, looked up): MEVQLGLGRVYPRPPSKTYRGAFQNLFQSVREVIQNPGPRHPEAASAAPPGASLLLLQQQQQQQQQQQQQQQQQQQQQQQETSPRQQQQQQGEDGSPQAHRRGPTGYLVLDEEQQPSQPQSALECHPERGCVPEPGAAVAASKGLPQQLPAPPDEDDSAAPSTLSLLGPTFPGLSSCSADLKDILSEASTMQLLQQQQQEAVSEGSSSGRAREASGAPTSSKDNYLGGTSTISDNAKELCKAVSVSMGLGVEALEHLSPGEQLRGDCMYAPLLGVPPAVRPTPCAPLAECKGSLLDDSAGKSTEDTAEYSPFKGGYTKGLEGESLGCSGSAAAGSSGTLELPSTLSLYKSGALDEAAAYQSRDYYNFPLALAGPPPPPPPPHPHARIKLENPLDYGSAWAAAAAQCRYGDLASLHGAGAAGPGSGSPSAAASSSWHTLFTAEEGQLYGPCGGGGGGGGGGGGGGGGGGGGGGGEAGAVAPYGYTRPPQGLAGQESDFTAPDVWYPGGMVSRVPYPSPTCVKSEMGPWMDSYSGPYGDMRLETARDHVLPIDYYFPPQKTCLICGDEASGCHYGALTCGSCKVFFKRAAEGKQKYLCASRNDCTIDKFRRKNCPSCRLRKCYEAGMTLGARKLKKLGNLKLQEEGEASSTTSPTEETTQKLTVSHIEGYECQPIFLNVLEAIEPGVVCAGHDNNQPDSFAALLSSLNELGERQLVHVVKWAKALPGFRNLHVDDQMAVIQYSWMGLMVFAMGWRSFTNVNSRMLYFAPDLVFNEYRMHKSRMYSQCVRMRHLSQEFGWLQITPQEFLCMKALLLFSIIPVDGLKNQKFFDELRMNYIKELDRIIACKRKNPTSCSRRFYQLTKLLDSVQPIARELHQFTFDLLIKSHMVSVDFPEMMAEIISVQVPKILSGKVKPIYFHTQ

On to `O=C1OC2(c3ccc(O)cc3Oc3cc(O)ccc32)c2ccccc21`, for which the compound was called inactive in experiment [1] and in experiment [2]. Turning to `CCC(C)COC(=O)CC(C)C` (stereo not drawn), the compound was classed as inactive in experiment [1]. For `CC12CCC(C1)C(C)(C)C2O` (stereo not drawn), the compound was classed as inactive in experiment [1], in experiment [2] and in experiment [3]. In the case of `CCNC(=S)NCC`, the call in experiment [1] and in experiment [2] was inactive.

`CN1CCc2cccc3c2[C@H]1Cc1ccc(O)c(O)c1-3`: the AC50 in experiment [1] was 11.4 µM (active); in experiment [2], 4.25 µM (active); in experiment [3], 7.27 µM (active).

In the case of `CCOCC(C)O` (stereo not drawn), the call in experiment [1] and in experiment [2] was inactive.

As for `CC(O)CN` (stereo not drawn), the compound was called inactive in experiment [1], in experiment [2] and in experiment [3]. As to `CC(=O)OC(C)(C)C1CC=C(C)CC1` (stereo not drawn), the compound was called inactive in experiment [1] and in experiment [2]. Also, in experiment [3], the half-maximal activity concentration (AC50) is 79 µM (active).

For `O=Cc1ccccc1O`, the compound was called inactive in experiment [1] and in experiment [2]. `[Na+]`: the compound was classed as inactive in experiment [1] and in experiment [2]. As to `CCCc1ccc(N)cc1`, the result in experiment [1], in experiment [2] and in experiment [3] was inactive. Turning to `CC1=CCC(C(C)C)=CC1`, in experiment [1], the compound was classed as inactive. For `O=c1cc(-c2ccc(O)cc2)oc2cc(O)cc(O)c12`, the figures for the AC50 in experiment [1] and in experiment [2] were 12.7 µM (active) and 6.43 µM (active), respectively. For the compound `CC(=O)CC(=O)N(C)C`, the result in experiment [1] and in experiment [2] was inactive.

With `CCCCCCCCOC(C)=O`, the call in experiment [1], in experiment [2] and in experiment [3] was inactive. `NC(N)=S`: the call in experiment [1] and in experiment [2] was inactive. On to `CCCCCC1CCC(=O)O1` (stereo not drawn), for which the call in experiment [1], in experiment [2] and in experiment [3] was inactive. With `CCCC(O)C(CC)CO` (stereo not drawn), the compound was classed as inactive in experiment [1].

Take `CCC(C)(C)C1CCC(OC)CC1` (stereo not drawn): the result in experiment [1], in experiment [2] and in experiment [3] was inactive.

Turning to `CNC(=C[N+](=O)[O-])NCCSCc1ccc(CN(C)C)o1`, the compound was classed as inactive in experiment [1] and in experiment [2]. In the case of `CC(=O)C1C(=O)C=C(C)OC1=O` (stereo not drawn), the compound was classed as inactive in experiment [1], in experiment [2] and in experiment [3].

As for `CCCCCCCCCCO[C@@H]1O[C@H](CO)[C@@H](O)[C@H](O)[C@H]1O`, the result in experiment [1] and in experiment [2] was inactive. Further, the concentration at half-maximal activity (AC50) in experiment [3] was 80.3 µM (active). On to `COc1ccc(OC)cc1`, for which the result in experiment [1] was inactive. As for `CC(C)(CO)CO`, the call (in experiment [1]; in experiment [2]; in experiment [3]; in the experiment with AR (gene 367) [4]; with AR (gene 367) [5]) was inactive. For the compound `O=C(O)C1=NN(c2ccc(S(=O)(=O)O)cc2)C(=O)C1`, the AC50 in experiment [1] was 8.67 µM (active).

For the compound `C1=COCCC1`, the outcome in experiment [1], in experiment [2] and in experiment [3] was inactive.

In the case of `CCCCC(CC)COCCO` (stereo not drawn), the outcome in experiment [1], in experiment [2] and in experiment [3] was inactive. In the case of `OC[C@H]1O[C@@H](O[C@H]2[C@H](O)[C@@H](O)[C@H](O)O[C@@H]2CO)[C@H](O)[C@@H](O)[C@H]1O`, in experiment [1], the AC50 was 0.603 µM (active).

For `CC(=O)Oc1c(C)c(C)c2c(c1C)CC[C@@](C)(CCC[C@H](C)CCC[C@H](C)CCCC(C)C)O2`, in experiment [1], the outcome was inactive.

As for `C=CCCCCCCCCC(=O)OCC`, the outcome in experiment [1], in experiment [2] and in experiment [3] was inactive.

As to `c1ccc(Cc2ccccc2)cc1`, the compound was called inactive in experiment [1] and in experiment [3]. Besides, the AC50 in experiment [2] was 9.27 µM (active). Turning to `CN(C)C(=O)Nc1ccccc1`, the compound was classed as inactive in experiment [1] and in experiment [2]. `CCCCN(CCCC)CCCCCCN(CCCC)CCCC`: the call in experiment [1] and in experiment [3] was inactive. For the compound `O=C(O)CS`, the result in experiment [2] and in experiment [3] was inactive. For `CCO[Si](CC)(OCC)OCC`, the compound was classed as inactive in experiment [1] and in experiment [3].

`C1CCCNCC1`: the result in experiment [2] was inactive. In the case of `CCCCCCOc1ccc(O)cc1`, the AC50 in experiment [1] was 10.9 µM (active); in experiment [2], 10.4 µM (active); in experiment [3], 67.3 µM (active); with AR (gene 367) [5], 13.3 µM (active). Turning to `c1ccc2scnc2c1`, the call in experiment [1] and in experiment [3] was inactive. As for `FC(F)(F)c1ccc(Cl)c(Cl)c1`, the call in experiment [1] and in experiment [3] was inactive. Take `CN(C)C`: the call in experiment [1] and in experiment [3] was inactive. Turning to `COc1ccccc1O`, the result in experiment [2] was inactive. For `CCCCCCCCCCCCOCCOS(=O)(=O)O`, in experiment [2], the compound was called inactive. Moreover, the AC50 in experiment [3] was 84.1 µM (active). With `O=S(=O)(O)c1cc(S(=O)(=O)O)c2c(N=Nc3ccccc3)c(O)ccc2c1`, in experiment [2], the result was inactive. On to `CCC(C)(CCCC(C)C)OC(C)=O` (stereo not drawn), for which the compound was called inactive in experiment [1] and in experiment [3]. Take `N[C@@H](CCC(=O)O)C(=O)O`: the call in experiment [3] was inactive. As to `CC(CCO)CC(C)(C)C` (stereo not drawn), the outcome (in experiment [1]; in experiment [2]; in experiment [3]; in the experiment with AR (gene 367) [5]) was inactive. For `CCCCCCCC(=O)N(C)C`, in experiment [2], the result was inactive. As for `CC(O)CNCC(C)O` (stereo not drawn), in experiment [2], the compound was classed as inactive.

Regarding `CCCCCCCCOC(=O)c1ccc(O)cc1`, the result in experiment [1] was inactive. The AC50 in experiment [3] was 24.7 µM (active). Consider `CCCCOCCOCCOCCO`, for which the call in experiment [1], in experiment [2] and in experiment [6] was inactive. As for `CC1COC(=O)O1` (stereo not drawn), the compound was classed as inactive (in experiment [2]; in experiment [3]; with AR (gene 367) [4]; in the experiment with AR (gene 367) [5]). In the case of `CC1(C)[C@H](C=C(Cl)Cl)[C@H]1C(=O)OCc1cccc(Oc2ccccc2)c1`, the AC50 in experiment [3] is 12.5 µM (active). For the compound `CC(C)CCOC(=O)CC(C)C`, in experiment [3], the compound was called inactive. As for `CCCC[N+](C)(CCCC)CCCC`, the call in experiment [1] and in experiment [3] was inactive. Regarding `CC1=CC(C)C(C=O)C(C)C1` (stereo not drawn) (tested in a mixture with another compound), the AC50 in experiment [3] is 50 µM (active).

On to `CC(=O)c1ccc(O)cc1`, for which the call in experiment [1] and in experiment [3] was inactive.

Turning to `C=C(C)CCCC(C)CCO` (stereo not drawn), in experiment [3], the AC50 was 50 µM (active).

As for `CC(C)(C)C1CCC(O)CC1` (stereo not drawn), the result in experiment [1] and in experiment [3] was inactive. Regarding `NNC(=O)OCc1ccccc1`, the outcome in experiment [3] was inactive. Consider `CC(O)COCC(C)O` (stereo not drawn), for which, in experiment [3], the result was inactive. Take `CCC(=O)OC(C)(C)C1CC=C(C)CC1` (stereo not drawn): the outcome in experiment [2] and in experiment [3] was inactive. For `C=CC(O)CCCCC` (stereo not drawn), in experiment [2], the compound was classed as inactive. On to `CCC(C)(C)C1CCC(=O)CC1`, for which the compound was classed as inactive (in experiment [2]; in the experiment with AR (gene 367) [4]; in the experiment with AR (gene 367) [5]). For `CCCCCCC(C)O` (stereo not drawn), the result in experiment [2] was inactive.

As to `CC(C)C(=O)c1ccccc1`, the call in experiment [2] and in experiment [3] was inactive. In the case of `CC1=CCC(C(C)(C)O)CC1` (stereo not drawn), the result in experiment [1] and in experiment [2] was inactive. Besides, the AC50 in the experiment with AR (gene 367) [5] is 7.98 µM (active).

Consider `CCCCCCCCSCc1cc(C)c(O)c(CSCCCCCCCC)c1`, for which, in experiment [3], the result was inactive. In the case of `N=C1N=C(N)c2ccccc21`, the AC50 in experiment [3] is 74 µM (active). Consider `CC(=O)Nc1cc(S(=O)(=O)O)cc2cc(S(=O)(=O)O)c(N=Nc3ccccc3)c(O)c12`, for which the compound was called inactive in experiment [2]. With `CCCO[Si](OCCC)(OCCC)OCCC`, the compound was classed as inactive in experiment [2].

As to `CCCCCCOC(C)=O`, in experiment [6], the result was inactive. Turning to `CC(=O)N(C)C`, in the experiment with AR (gene 367) [5], the outcome was inactive.
